# Columns and labels:
# Type in all cases: functional
# [1] = molecular target: Solute carrier family 2, facilitated glucose transporter member 1 (Homo sapiens) (UniProt P11166); experiment: ST_JUDE_LEISH: Cytotoxicity at 2uM final concentration against transgenic Leishmania Mexicana promastigotes LmGLUT1 that are glucose transport deficient and complemented with the human glucose transporter GLUT1. Activity is measured by DNA content using SYBR green in vitro
# [2] = molecular target: Hexose transporter 1 (Plasmodium falciparum) (UniProt O97467); experiment: ST_JUDE_LEISH: Cytotoxicity at 2uM final concentration against transgenic Leishmania Mexicana promastigotes LmPfHT that are glucose transport deficient and complemented with the Plasmodium falciparum hexose transporter. Activity is measured by DNA content using SYBR green in vitro
# [3] = molecular target: Glucose transporter (Leishmania mexicana) (UniProt O61059); experiment: ST_JUDE_LEISH: Cytotoxicity at 2uM final concentration against transgenic Leishmania Mexicana promastigotes LmGT2 that are glucose transport deficient and complemented with the L. Mexicana glucose transporter 2. Activity is measured by DNA content using SYBR green in vitro
# Sequence of Solute carrier family 2, facilitated glucose transporter member 1 (Homo sapiens) (P11166 whole entry): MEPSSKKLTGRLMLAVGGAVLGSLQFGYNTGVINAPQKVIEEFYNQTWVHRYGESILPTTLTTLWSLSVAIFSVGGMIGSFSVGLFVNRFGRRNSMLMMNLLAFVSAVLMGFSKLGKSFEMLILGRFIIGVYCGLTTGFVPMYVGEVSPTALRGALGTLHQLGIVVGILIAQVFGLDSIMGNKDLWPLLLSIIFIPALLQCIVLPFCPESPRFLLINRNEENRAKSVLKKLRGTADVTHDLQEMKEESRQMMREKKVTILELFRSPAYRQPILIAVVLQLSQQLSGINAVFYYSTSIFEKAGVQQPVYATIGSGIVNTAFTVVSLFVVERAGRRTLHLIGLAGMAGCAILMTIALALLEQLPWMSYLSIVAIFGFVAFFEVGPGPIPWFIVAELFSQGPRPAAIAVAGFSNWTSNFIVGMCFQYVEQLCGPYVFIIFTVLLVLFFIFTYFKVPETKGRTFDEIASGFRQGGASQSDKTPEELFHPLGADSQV
Compound,inhibition [1] [%],inhibition [2] [%],inhibition [3] [%]
CCc1ccccc1N=C1c2c(cccc2[N+](=O)[O-])C(=O)C1C(C)=O (stereo not drawn),-1.62,-1.21,-2.14
CCCCN1CCN(CCCCNc2c3ccccc3nc3ccccc23)CC1,36.8,43.1,22
COc1ccc2ncc(F)c(CCN3C4CCC3CC(NCc3ccc5c(c3)OCCO5)C4)c2n1 (stereo not drawn),59.9,71.9,79.2
Oc1ccc(Br)cc1C(O)CNCc1ccccc1OCc1ccccc1 (stereo not drawn),2.85,3.54,2.87
CC1(C)N=C(N)N=C(N)N1OCCCCON1C(N)=NC(N)=NC1(C)C,3.48,3.55,3.76
c1cc(CNCC2CCCO2)cc(-c2csc(-c3nc4ccccc4[nH]3)c2)c1 (stereo not drawn),-1.5,2.45,2.04
COc1ccc(OC)c(NC(=O)CSc2nc(-c3ccccc3Cl)ns2)c1,0.9,0.98,-1.15
O=C(Nc1ccc2oc(-c3ccc(Br)cc3)nc2c1)c1ccc([N+](=O)[O-])o1,10.3,6.94,6.73
CC(C)(C)c1ccccc1SC1=C(O)CC2(CCNCC2)OC1=O,0.78,0.64,1.29
N=C(N)c1ccc(C(=O)Nc2cccc(C(=N)N)c2)cc1,-0.57,0.84,-0.81
CCCC(C)n1ccc2c3c(N)nc(N)nc3ccc21 (stereo not drawn),47.3,56.9,29.7
CN(C)CCOc1ccc(-c2cc(-c3ccncc3)c(-c3ccc(Cl)c(O)c3)[nH]2)cc1,1.45,1.71,1.4
NCc1cccc(-c2ccc(CNC3CCN(Cc4ccccc4)CC3)cc2)c1,6.37,2.02,-1.34
O=C(NC1CCN(Cc2ccccc2)CC1)c1ccc(-c2nc3cc(Cl)c(Cl)cc3[nH]2)s1,0.03,1.08,1.39
Cc1[nH]c(/C=C2\C(=O)Nc3ccc(S(=O)(=O)Cc4c(Cl)cccc4Cl)cc32)c(C)c1C(=O)N1CCC[C@@H]1CN1CCCC1,1,0.58,2.26
COc1ccc(Cn2c(N3CCN(S(=O)(=O)c4ccc(OC)cc4)CC3)nc3c2c(=O)n(CC2CC2)c(=O)n3CC2CC2)cc1,0.89,-0.86,-1.39
